# Where “and” joins values, the source holds several entries; their conditions need not be identical. Identical values can stand only once. Screen size: about 5,500 compounds; about 2,000 (36%) were called active. Roughly 18% stayed inconclusive and do not appear here. The list shows a part of the results. Values without a mark were called inactive. Cut-off read from the data, not from the text of the source: active = normalized growth mostly below about 0.91 (no sharp cut-off); inconclusive = no clear call, values can overlap the other calls; inactive = mostly above about 0.92.
# Experiment: chemical genetic growth profiling, strain panel (AID 1159580);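 note: tested at 20 µM; growth read once vehicle control cultures reached saturation at 30 °C; 1 = growth at the plate median or of vehicle wells; lower values mean less growth of the strain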
# Settings: S. cerevisiae deletion strains, growth OD
compound,measurement,setting,value
CC(NCCc1ccc(O)cc1)C(O)c1ccc(O)cc1 (centres undefined),normalized growth,"locus YAL021C, strain ccr4, stronger effect = lower value",0.997
same,normalized growth,"locus YAL026C, strain drs2, stronger effect = lower value",0.504 (active)
same,normalized growth,"locus YAL030W, strain snc1, stronger effect = lower value",1.01
same,normalized growth,"locus YBL061C, strain skt5, stronger effect = lower value",0.991
same,normalized growth,"locus YBR009C, strain hhf1, stronger effect = lower value",1.04
same,normalized growth,"locus YBR021W, strain FUR4, stronger effect = lower value",0.962
same,normalized growth,"locus YBR023C, strain chs3, stronger effect = lower value",0.989
same,normalized growth,"locus YBR171W, strain sec66, stronger effect = lower value",0.994
same,normalized growth,"locus YBR229C, strain ROT2, stronger effect = lower value",0.988
same,normalized growth,"locus YBR231C, strain swc5, stronger effect = lower value",1.01
same,normalized growth,"locus YBR279W, strain paf1, stronger effect = lower value",0.978
same,normalized growth,"locus YCL011C, strain gbp2, stronger effect = lower value",0.991
same,normalized growth,"locus YCL016C, strain dcc1, stronger effect = lower value",0.968
same,normalized growth,"locus YCL029C, strain bik1, stronger effect = lower value",0.977
same,normalized growth,"locus YCL061C, strain MRC1, stronger effect = lower value",0.999
same,normalized growth,"locus YCL069W, strain vba3, stronger effect = lower value",0.973
same,normalized growth,"locus YCR088W, strain abp1, stronger effect = lower value",0.997
same,normalized growth,"locus YDL005C, strain med2, stronger effect = lower value",0.983
same,normalized growth,"locus YDL035C, strain GPR1, stronger effect = lower value",0.982
same,normalized growth,"locus YDL040C, strain nat1, stronger effect = lower value",0.99
same,normalized growth,"locus YDL074C, strain BRE1, stronger effect = lower value",0.999
same,normalized growth,"locus YDL101C, strain DUN1, stronger effect = lower value",0.985
same,normalized growth,"locus YDL134C, strain PPH21, stronger effect = lower value",0.977
same,normalized growth,"locus YDL185W, strain tfp1, stronger effect = lower value",0.979
same,normalized growth,"locus YDL192W, strain arf1, stronger effect = lower value",0.982
same,normalized growth,"locus YDR001C, strain nth1, stronger effect = lower value",0.998
same,normalized growth,"locus YDR069C, strain doa4, stronger effect = lower value",1.01
same,normalized growth,"locus YDR101C, strain arx1, stronger effect = lower value",0.997
same,normalized growth,"locus YDR137W, strain rgp1, stronger effect = lower value",0.982
same,normalized growth,"locus YDR150W, strain NUM1, stronger effect = lower value",0.994
same,normalized growth,"locus YDR159W, strain sac3, stronger effect = lower value",1
same,normalized growth,"locus YDR162C, strain NBP2, stronger effect = lower value",0.984
same,normalized growth,"locus YDR195W, strain ref2",0.99
same,normalized growth,"locus YDR297W, strain sur2, stronger effect = lower value",1.01
same,normalized growth,"locus YDR318W, strain mcm21, stronger effect = lower value",0.986
same,normalized growth,"locus YDR334W, strain swr1, stronger effect = lower value",0.984
same,normalized growth,"locus YDR335W, strain msn5, stronger effect = lower value",0.952
same,normalized growth,"locus YDR388W, stronger effect = lower value",0.981
same,normalized growth,"locus YDR392W, strain spt3, stronger effect = lower value",0.189 (active)
same,normalized growth,"locus YDR502C, strain sam2, stronger effect = lower value",0.983
same,normalized growth,"locus YEL003W, strain gim4, stronger effect = lower value",0.999
same,normalized growth,"locus YEL037C, strain rad23, stronger effect = lower value",0.954
same,normalized growth,"locus YEL061C, strain CIN8 (second series), stronger effect = lower value",0.989
same,normalized growth,"locus YEL061C, strain CIN8, stronger effect = lower value",0.993
same,normalized growth,"locus YER015W, strain faa2, stronger effect = lower value",0.995
same,normalized growth,"locus YER016W, strain bim1, stronger effect = lower value",0.984
same,normalized growth,"locus YER110C, stronger effect = lower value",0.977
same,normalized growth,"locus YER111C, strain swi4, stronger effect = lower value",0.979
same,normalized growth,"locus YER155C, strain BEM2 (second series), stronger effect = lower value",0.948
same,normalized growth,"locus YER155C, strain BEM2, stronger effect = lower value",0.983
same,normalized growth,"locus YER167W, strain BCK2, stronger effect = lower value",0.983
same,normalized growth,"locus YFR010W, strain ubp6, stronger effect = lower value",0.922
same,normalized growth,"locus YGL078C, strain dbp3, stronger effect = lower value",0.984
same,normalized growth,"locus YGL086W, strain mad1, stronger effect = lower value",0.987
same,normalized growth,"locus YGL167C, strain pmr1, stronger effect = lower value",0.997
same,normalized growth,"locus YGL173C, strain kem1, stronger effect = lower value",1.02
same,normalized growth,"locus YGL227W, strain vid30, stronger effect = lower value",0.993
same,normalized growth,"locus YGL240W, strain doc1, stronger effect = lower value",1.02
same,normalized growth,"locus YGL248W, strain PDE1, stronger effect = lower value",0.996
same,normalized growth,"locus YGL253W, strain hxk2, stronger effect = lower value",0.766 (active)
same,normalized growth,"locus YGR078C, strain PAC10, stronger effect = lower value",1
same,normalized growth,"locus YGR135W, strain pre9, stronger effect = lower value",0.972
same,normalized growth,"locus YGR229C, strain SMI1, stronger effect = lower value",0.989
same,normalized growth,"locus YGR252W, strain gcn5, stronger effect = lower value",0.946
same,normalized growth,"locus YHR013C, strain ard1, stronger effect = lower value",0.953
same,normalized growth,"locus YHR027C, strain rpn1, stronger effect = lower value",1.01
same,normalized growth,"locus YHR030C, strain SLT2, stronger effect = lower value",0.986 and 1
same,normalized growth,"locus YHR079C, strain IRE1 (second series), stronger effect = lower value",0.979
same,normalized growth,"locus YHR079C, strain IRE1, stronger effect = lower value",1.01
same,normalized growth,"locus YHR094C, strain hxt1, stronger effect = lower value",0.978
same,normalized growth,"locus YHR129C, strain ARP1, stronger effect = lower value",0.986
same,normalized growth,"locus YHR142W, strain chs7, stronger effect = lower value",0.812 (active)
same,normalized growth,"locus YHR200W, strain rpn10, stronger effect = lower value",0.985
same,normalized growth,"locus YIL066C, strain RNR3, stronger effect = lower value",0.99
same,normalized growth,"locus YIL073C, strain SPO22, stronger effect = lower value",0.946
same,normalized growth,"locus YIL125W, strain kgd1, stronger effect = lower value",0.99
same,normalized growth,"locus YIR030C, strain dcg1, stronger effect = lower value",0.983
same,normalized growth,"locus YJL092W, strain hpr5, stronger effect = lower value",0.973
same,normalized growth,"locus YJL095W, strain BCK1 (second series), stronger effect = lower value",0.998
same,normalized growth,"locus YJL095W, strain BCK1, stronger effect = lower value",1.03 and 1.02
same,normalized growth,"locus YJL115W, strain asf1, stronger effect = lower value",0.975
same,normalized growth,"locus YJL129C, strain trk1, stronger effect = lower value",0.973
same,normalized growth,"locus YJL134W, strain LCB3, stronger effect = lower value",0.99
same,normalized growth,"locus YJL154C, strain vps35, stronger effect = lower value",0.983
same,normalized growth,"locus YJL164C, strain tpk1, stronger effect = lower value",0.987
same,normalized growth,"locus YJL166W, strain qcr8, stronger effect = lower value",1.03
same,normalized growth,"locus YJL168C, strain set2, stronger effect = lower value",0.983
same,normalized growth,"locus YJL187C, strain SWE1 (second series), stronger effect = lower value",1
same,normalized growth,"locus YJL187C, strain SWE1, stronger effect = lower value",0.998
